Source: PubChem (The Scripps Research Institute Molecular Screening Center)
MITF primary: blocks human microphthalmia-associated transcription factor; inhibition, % at 2.6 µM; AlphaScreen MITF homodimerization, bead proximity signal; 650,000 tested, 0.91% active; O75030; AID 1259374; in the data active means inhibition above about 50%;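 further: 0% = vehicle wells with protein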
GPR151 activ: activators of human GPR151 | AID 1508602 | PathHunter beta-arrestin GPR151 cells, luminescence | activation, % at 11.2 µM | 650,000 tested, 1% active; in the data active means activation above about 4.9%;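 further: 0% = median of compound wells and 100% = cells with positive control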
TEAD-YAP block: TEAD-YAP interaction inhibition; 640,000 tested, 1.4% active; HEK-TIYL cells, TEAD-Gal4/YAP UAS-luciferase luminescence; inhibition, % at 9.12 µM; in the data active means inhibition above about 32%;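 further: 0% = median of test compound wells and 100% = reference inhibitor wells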
FBW7 act: human FBW7 E3 ligase activation, primary screen. Q969H0. AlphaScreen FBW7–phospho-cyclin E peptide binding, activator screen. normalized activity (activation), % at 26.1 µM. 650,000 tested, 0.13% active; in the data active means normalized activity above about 1.9%;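 further: purified mutant Fbw7 with reduced substrate affinity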
Target sequence (Q969H0 whole entry, looked up): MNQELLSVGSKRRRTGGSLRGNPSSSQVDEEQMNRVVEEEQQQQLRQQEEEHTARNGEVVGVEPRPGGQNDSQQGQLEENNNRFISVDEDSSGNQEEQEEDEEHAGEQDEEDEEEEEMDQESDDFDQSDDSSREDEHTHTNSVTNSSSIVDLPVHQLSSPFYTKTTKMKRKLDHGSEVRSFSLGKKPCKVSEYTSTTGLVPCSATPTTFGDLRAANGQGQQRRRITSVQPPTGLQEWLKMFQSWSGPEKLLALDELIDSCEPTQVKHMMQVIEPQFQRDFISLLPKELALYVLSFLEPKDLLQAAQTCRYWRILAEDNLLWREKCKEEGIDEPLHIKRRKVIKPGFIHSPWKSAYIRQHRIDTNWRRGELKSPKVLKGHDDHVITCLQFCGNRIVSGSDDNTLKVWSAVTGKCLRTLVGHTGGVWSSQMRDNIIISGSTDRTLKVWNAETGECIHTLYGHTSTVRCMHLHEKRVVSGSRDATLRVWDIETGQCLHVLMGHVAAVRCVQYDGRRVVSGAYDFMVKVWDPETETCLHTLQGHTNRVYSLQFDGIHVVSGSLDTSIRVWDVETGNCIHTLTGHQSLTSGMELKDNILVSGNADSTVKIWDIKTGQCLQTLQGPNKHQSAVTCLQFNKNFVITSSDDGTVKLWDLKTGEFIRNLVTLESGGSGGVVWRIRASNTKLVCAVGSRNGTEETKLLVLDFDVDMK
MITF inh conf: confirmation of human MITF inhibitors; shares compounds with MITF primary; AlphaScreen MITF homodimerization, biotin/His-MITF beads; inhibition, % at 2.6 µM; 4,700 tested, 16% active;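 active means inhibition above a cutoff derived from the DMSO control wells, cut at about 28% in these data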;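 further: 0% = MITF dimer wells with DMSO only; inhibitors lower the bead chemiluminescence by keeping MITF from dimerizing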
AS interf DR: optically interferes with AlphaScreen signal in dose response | shares compounds with MITF primary | AlphaScreen optical interference counterscreen, cell-free | IC50, µM | 480 tested, 6% active | AID 1259373; call rule not given here
AlphaScreen intf2: AlphaScreen optical interference, counter-screen; inhibition, % at 2.6 µM; 4,700 tested, 7.6% active; AID 1259376; shares compounds with MITF primary; LysRS AlphaScreen counterscreen, signal interference, triplicate;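 active means inhibition above a cutoff derived from the DMSO control wells, cut at about 30% in these data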
* = called active by the depositor; i = inactive; nt = no result given; ! = a repeat was not active. Compounds with a hit are over-represented: about 3.5% of the library has one in this group of screens.

SMILES	MITF primary	GPR151 activ	TEAD-YAP block	FBW7 act	MITF inh conf	AlphaScreen intf2	others
O=C(Cc1ccc(N2CCC(NCCn3ccnc3)CC2)cc1)N1CCCC1	1	0	-9	0	nt	nt
O=C(c1ccc(N2CCC(NC[C@H]3CCc4ccccc4O3)CC2)cc1)N1CCOCC1	4	0	-4	0	nt	nt
O=C(CNCCc1ccccc1)Nc1ccccc1N1CCOCC1	51*	0	-11	0	6	12
O=S1(=O)CCC(N2COc3c(cc(Cl)c4cccnc34)C2)C1 (stereo not given)	55*	0	14	-1	39*	91*
Cc1cccc(NC(=O)c2ccc(S(=O)(=O)N3CCCC3)cc2)c1	6	0	12	0	nt	nt
COCCNCCOCCOc1cc(C)cc(C(C)C)c1	53*	-1	1	0	5	6
O=C(Nc1ccccc1)c1ccc2nc(NC(=O)C3CCCCC3)sc2c1	-7	-2	2	0	nt	nt
CCN1CCN(C2CCN(Cc3ccc(OC)c(OC)c3OC)CC2)CC1	61*	-1	3	0	-13	-7
Fc1ccccc1CN1CCN(Cc2cccc(Oc3ccccc3)c2)CC1	72*	0	-6	0	6	3
Nc1ccc(C(=O)O)c(O)c1	88*!	0	5	0	72*	-16	AS interf DR=>6.5
c1cncc(-c2cc(NCCCn3ccnc3)nc(-c3cccnc3)n2)c1	65*	2	8	-1	29*	39*
O=C(CNCCN1CCOCC1)Nc1ccc(N2CCCCC2)cc1	93*	0	1	0	-16	-5
CCOc1ccccc1CN1CCC(N2CCC(C)CC2)CC1	70*	-1	0	0	16	17
CC(C)NCC(=O)Nc1c2c(nc3c1CCC3)CCCC2	75*	-1	0	0	1	-3
COc1ccccc1COCC(O)CNCC12CC3CC(CC(C3)C1)C2 (stereo not given)	64*	-1	10	1	15	16
CCOc1ccc(C(=O)N2CCC(c3nc4ccccc4[nH]3)CC2)cc1OCC	24	-1	-1	0	nt	nt
COc1ccc(C(=O)Nc2ccc(-c3csc(C)n3)cc2)c(OC)c1	-10	-1	-31	0	nt	nt
CCN1CCc2c(sc(NC(=S)NC(=O)/C=C/c3ccccc3)c2C(N)=O)C1	10	0	-3	0	nt	nt
CCCCNC(=O)CCCNC(=O)Cn1cnc2sc3c(c2c1=O)CCCC3	1	0	6	0	nt	nt
COc1cc(C(C)=O)ccc1OCC(O)CNCC1(N2CCCCC2)CCCCC1 (stereo not given)	42	-2	2	0	nt	nt
O=C(c1ccc(=O)oc1)N1CCc2ccccc21	74*	0	4	0	76*	11	AS interf DR=>7.5
C[C@H]1NC(=O)[C@@H]2C[C@H](NC(=O)NC3CCCCC3)CN2C1=O	9	1	0	0	nt	nt
Cn1c(SCc2cc(=O)n3c(n2)sc2ccccc23)nnc1C(F)(F)F	60*	0	-4	0	79*	-2	AS interf DR=>7.2
OC1CCN(c2ccnc3c(-c4ccc(F)c(Cl)c4)cnn23)CC1	-22	-2	-56	0	nt	nt
CCCSc1nnc(NC(=O)c2ccccc2[N+](=O)[O-])s1	1	1	6	0	nt	nt
SMILES	MITF primary	GPR151 activ	TEAD-YAP block	FBW7 act	MITF inh conf	AlphaScreen intf2	others
c1ccc(Nc2nc(NC3CC3)c3ncn(C4CCCCC4)c3n2)cc1	88*	0	-6	0	3	4
FC(F)(F)c1ccc(N2CCN(c3nnnn3-c3ccccc3)CC2)nc1	11	0	-10	0	nt	nt
COc1ccc(CNC(=O)N2CCC(c3nnc(C4CC4)o3)CC2)cc1	6	-1	1	1	nt	nt
CC(=O)Nc1ccc(CN(CCN(C)C)Cc2ccccc2)cc1	59*	0	2	0	-3	0
Nc1nonc1C(=O)N/N=C\c1ccc(O)c(O)c1	-5	-5	2	0	nt	nt
Fc1cccc(F)c1CN1CCN(Cc2ccc3c(c2)OCO3)CC1	59*	0	3	0	-9	-6
CC(C)N(C(=O)CNCCN1CCOCC1)c1ccccc1	72*	0	1	0	-5	1
OCC1CCCN1c1nc(NCc2cccc(C(F)(F)F)c2)c2ncn(-c3ccsc3)c2n1 (stereo not given)	0	1	-1	0	nt	nt
Cc1ccc2c(c1)nc(S(=O)(=O)O)n2C	2	1	2	0	nt	nt
CC1CCCCN1CC(=O)Nc1ccccc1N1CCCCC1 (stereo not given)	53*	1	-5	0	6	12
CC(=O)N(/N=C1\Sc2ccccc2C1=O)c1cccc(C)c1	0	-1	-42	0	nt	nt
c1cncc(CN2CCN(Cc3ccco3)CC2)c1	75*	1	2	0	9	-1
COC(=O)c1ccccc1NS(=O)(=O)c1ccc2[nH]c(=O)c(=O)[nH]c2c1	68*	0	-3	0	-1	1
Cc1ccccc1CNC(=O)CN(C)c1nnc(N2CCCC2=O)s1	11	0	-5	1	nt	nt
CCN1CCN(CCCCOc2ccc(C#N)cc2)CC1	66*	-1	5	0	4	13
O=C(O)c1cccc2c1C(=O)N(c1ccccc1)C2	72*	-2	-5	0	72*	13	AS interf DR=>6.3
CCC(=O)N1N=C(c2ccccc2)CC1c1cc2cc3c(cc2nc1Cl)OCCO3 (stereo not given)	2	-1	-6	0	nt	nt
COc1cccc(CN2CCN(Cc3ccc(C(F)(F)F)cc3)CC2)c1	81*	0	-11	0	7	13
Cc1cc(N)c(O)c2ncccc12	81*	0	6	0	104*	101*
Cc1cnc(Nc2ccc(C(F)(F)F)cc2)nc1Nc1ccc2c(c1)OCO2	18	1	-9	0	nt	nt
C=CCN(c1ccccc1)S(=O)(=O)c1ccc2[nH]cc(C(=O)O)c(=O)c2c1	57*	0	6	0	12	-4
CCOc1cc(/C=N/NC(=O)Cn2nnc(-c3ccccc3)n2)ccc1O	7	1	16	0	nt	nt
COc1ccc(CNS(=O)(=O)c2ccc(F)c(C(=O)Nc3cc(Cl)ccc3Cl)c2)cc1	4	0	4	0	nt	nt
O=S(=O)(c1cccc(S(=O)(=O)N2CCN(Cc3ccccc3)CC2)c1)N1CCCC1	53*	1	7	0	9	14
CCOC(=O)c1cc(N2C(=O)C3C4C=CC(C4)C3C2=O)ccc1Cl (stereo not given)	59*	4	-7	0	55*	9	AS interf DR=>6.5
CC1=C(C(=O)OCc2ccccc2)C(c2cccc(Br)c2)C2=C(CC(c3ccccc3)CC2=O)N1 (stereo not given)	12	0	7	1	nt	nt
